Assay results published in paper PMC7862700, “An all-to-all approach to the identification of sequence-specific readers for epigenetic DNA modifications on cytosine”.

How the values were obtained:
Experiment in all cases: DAPPL (digital affinity profiling via proximity ligation, sequencing); 10 mM Tris-HCl pH 7.5, 50 mM NaCl, 1 mM DTT, 4% glycerol, room temperature, 30 min; GST-TFs on glutathione beads, 16-mer random dsDNA library, 0.1% formaldehyde crosslink after washing; high values mean tight binding
FEV = target: T1, FEV (Homo sapiens, UniProt Q99581 1-238); conditions: protein: recombinant; tags: N-terminal GST; dsDNA, one strand shown
T1 sequence: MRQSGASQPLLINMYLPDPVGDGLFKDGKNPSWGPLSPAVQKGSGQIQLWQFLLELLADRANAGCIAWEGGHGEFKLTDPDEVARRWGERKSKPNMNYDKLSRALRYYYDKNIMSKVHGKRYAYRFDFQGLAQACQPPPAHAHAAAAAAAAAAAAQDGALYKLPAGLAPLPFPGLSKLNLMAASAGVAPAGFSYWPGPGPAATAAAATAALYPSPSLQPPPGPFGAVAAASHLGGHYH
Summary of the method: (§1)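 GST fusions of human transcription factors were expressed in yeast and captured with glutathione beads. Once given DNA barcodes and pooled alongside a tag-only sample, they were incubated for 30 min at room temperature with 200 nmole of a random double-stranded 16-mer DNA library in Tris/NaCl/DTT/glycerol buffer, then washed, crosslinked (0.1% formaldehyde), proximity-ligated, PCR-amplified and sequenced on an Illumina NextSeq500. The binding signal of each hexamer is its read frequency for a factor divided by its frequency for the tag-only sample.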

ETV5 = ETV5 (Homo sapiens, UniProt P41161 1-510); conditions: protein: recombinant; tags: N-terminal GST; dsDNA, one strand shown
Summary of the method: as §1

HSF1 = HSF1 (Homo sapiens, UniProt Q00613 1-529); conditions: protein: recombinant; tags: N-terminal GST; chain copies: 3; dsDNA, one strand shown
Summary of the method: as §1

SPIC = target: T2, SPIC (Homo sapiens, UniProt Q8N5J4 1-248); conditions: protein: recombinant; tags: N-terminal GST; dsDNA, one strand shown
T2 sequence: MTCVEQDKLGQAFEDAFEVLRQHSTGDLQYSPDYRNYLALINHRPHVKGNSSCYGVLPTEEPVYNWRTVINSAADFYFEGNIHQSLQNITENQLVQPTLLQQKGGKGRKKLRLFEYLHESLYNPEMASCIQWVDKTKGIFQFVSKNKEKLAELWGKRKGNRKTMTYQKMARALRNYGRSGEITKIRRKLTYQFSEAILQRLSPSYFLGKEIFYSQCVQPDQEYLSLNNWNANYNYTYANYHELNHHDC
Summary of the method: as §1

ELF4 = ELF4 (Homo sapiens, UniProt Q99607 1-663); conditions: protein: recombinant; tags: N-terminal GST; dsDNA, one strand shown
Summary of the method: as §1

ELK4 = target: T3, ELK4 (Homo sapiens, UniProt P28324-2 1-405); conditions: protein: recombinant; tags: N-terminal GST; dsDNA, one strand shown
T3 sequence: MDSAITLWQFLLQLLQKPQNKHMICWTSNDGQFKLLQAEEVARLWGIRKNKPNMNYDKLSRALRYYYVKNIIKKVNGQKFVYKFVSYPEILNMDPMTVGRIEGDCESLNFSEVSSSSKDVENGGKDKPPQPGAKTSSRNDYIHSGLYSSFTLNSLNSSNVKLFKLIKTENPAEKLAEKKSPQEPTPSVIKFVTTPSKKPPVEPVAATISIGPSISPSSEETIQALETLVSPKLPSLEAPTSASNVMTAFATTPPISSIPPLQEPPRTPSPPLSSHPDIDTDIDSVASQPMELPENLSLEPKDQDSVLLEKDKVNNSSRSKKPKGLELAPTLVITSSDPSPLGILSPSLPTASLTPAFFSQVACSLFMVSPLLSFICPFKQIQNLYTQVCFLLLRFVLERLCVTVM
Summary of the method: as §1

ETV2 = target: T4, ETV2 (Homo sapiens, UniProt O00321 1-342); conditions: protein: recombinant; tags: N-terminal GST; dsDNA, one strand shown
T4 sequence: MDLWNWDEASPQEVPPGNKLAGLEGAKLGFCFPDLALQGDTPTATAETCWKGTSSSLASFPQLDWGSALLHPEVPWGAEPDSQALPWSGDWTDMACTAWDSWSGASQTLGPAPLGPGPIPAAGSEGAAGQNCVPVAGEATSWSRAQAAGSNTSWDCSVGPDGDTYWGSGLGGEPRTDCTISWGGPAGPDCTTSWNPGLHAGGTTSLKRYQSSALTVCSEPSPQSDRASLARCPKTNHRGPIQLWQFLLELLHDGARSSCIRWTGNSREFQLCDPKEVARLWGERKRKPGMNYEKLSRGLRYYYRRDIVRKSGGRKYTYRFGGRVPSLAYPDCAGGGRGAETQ
Summary of the method: as §1

ELF3 = target: T5, ELF3 (Homo sapiens, UniProt P78545 1-371); conditions: protein: recombinant; tags: N-terminal GST; dsDNA, one strand shown
T5 sequence: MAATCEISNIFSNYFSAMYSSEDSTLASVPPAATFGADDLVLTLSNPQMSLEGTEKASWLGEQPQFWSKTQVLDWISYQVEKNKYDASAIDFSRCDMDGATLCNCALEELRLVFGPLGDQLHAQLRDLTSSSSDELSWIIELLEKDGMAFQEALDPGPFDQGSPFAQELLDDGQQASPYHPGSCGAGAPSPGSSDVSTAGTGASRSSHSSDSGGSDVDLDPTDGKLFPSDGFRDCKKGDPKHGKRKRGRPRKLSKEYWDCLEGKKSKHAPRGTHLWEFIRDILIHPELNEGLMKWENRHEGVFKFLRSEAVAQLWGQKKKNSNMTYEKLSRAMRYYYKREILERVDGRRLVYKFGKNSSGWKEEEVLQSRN
Summary of the method: as §1

CRX = CRX (Homo sapiens, UniProt O43186 1-299); conditions: protein: recombinant; tags: N-terminal GST; dsDNA, one strand shown
Summary of the method: as §1

ETV1 = ETV1 (Homo sapiens, UniProt P50549 1-477); conditions: protein: recombinant; tags: N-terminal GST; dsDNA, one strand shown
Summary of the method: as §1

ETV1, sequence (P50549 whole entry): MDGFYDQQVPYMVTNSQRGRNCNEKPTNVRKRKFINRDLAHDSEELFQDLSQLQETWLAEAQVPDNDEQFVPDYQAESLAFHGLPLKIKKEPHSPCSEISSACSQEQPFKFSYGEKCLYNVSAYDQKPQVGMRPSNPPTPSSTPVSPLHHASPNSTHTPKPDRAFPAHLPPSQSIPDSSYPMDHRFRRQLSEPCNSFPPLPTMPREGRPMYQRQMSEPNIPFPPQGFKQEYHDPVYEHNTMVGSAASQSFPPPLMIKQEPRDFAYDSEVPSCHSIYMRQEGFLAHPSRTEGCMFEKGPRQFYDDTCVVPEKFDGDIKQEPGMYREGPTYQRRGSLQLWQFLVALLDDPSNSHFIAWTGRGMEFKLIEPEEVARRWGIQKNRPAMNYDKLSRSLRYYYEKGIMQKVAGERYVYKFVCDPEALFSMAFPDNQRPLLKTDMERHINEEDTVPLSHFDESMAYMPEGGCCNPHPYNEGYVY
ELF4, sequence (Q99607 whole entry): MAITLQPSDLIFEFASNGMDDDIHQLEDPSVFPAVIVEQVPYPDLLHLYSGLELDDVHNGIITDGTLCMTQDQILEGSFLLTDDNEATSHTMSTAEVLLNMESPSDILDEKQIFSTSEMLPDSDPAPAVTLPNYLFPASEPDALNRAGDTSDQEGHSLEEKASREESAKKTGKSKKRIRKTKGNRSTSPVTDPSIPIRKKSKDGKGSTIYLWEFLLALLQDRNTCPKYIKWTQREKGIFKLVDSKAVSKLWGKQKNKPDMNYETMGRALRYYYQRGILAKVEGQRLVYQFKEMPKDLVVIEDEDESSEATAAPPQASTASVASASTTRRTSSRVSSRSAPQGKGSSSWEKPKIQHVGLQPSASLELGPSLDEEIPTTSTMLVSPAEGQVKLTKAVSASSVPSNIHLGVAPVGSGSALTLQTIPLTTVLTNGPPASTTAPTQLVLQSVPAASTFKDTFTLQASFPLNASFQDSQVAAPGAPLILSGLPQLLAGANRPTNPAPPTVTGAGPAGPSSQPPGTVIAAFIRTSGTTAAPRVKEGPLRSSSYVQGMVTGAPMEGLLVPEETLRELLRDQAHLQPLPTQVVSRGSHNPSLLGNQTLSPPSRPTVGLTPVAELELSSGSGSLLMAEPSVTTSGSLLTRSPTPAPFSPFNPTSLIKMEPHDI
CRX, sequence (O43186 whole entry): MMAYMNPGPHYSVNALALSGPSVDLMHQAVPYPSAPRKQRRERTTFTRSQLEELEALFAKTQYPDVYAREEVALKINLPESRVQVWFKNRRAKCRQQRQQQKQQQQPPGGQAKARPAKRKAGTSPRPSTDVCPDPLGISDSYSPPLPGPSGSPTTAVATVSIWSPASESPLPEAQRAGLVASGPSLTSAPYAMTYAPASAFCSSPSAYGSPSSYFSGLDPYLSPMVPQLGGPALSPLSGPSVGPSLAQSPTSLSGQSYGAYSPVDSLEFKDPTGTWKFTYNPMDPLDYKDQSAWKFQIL
HSF1, sequence (Q00613 whole entry): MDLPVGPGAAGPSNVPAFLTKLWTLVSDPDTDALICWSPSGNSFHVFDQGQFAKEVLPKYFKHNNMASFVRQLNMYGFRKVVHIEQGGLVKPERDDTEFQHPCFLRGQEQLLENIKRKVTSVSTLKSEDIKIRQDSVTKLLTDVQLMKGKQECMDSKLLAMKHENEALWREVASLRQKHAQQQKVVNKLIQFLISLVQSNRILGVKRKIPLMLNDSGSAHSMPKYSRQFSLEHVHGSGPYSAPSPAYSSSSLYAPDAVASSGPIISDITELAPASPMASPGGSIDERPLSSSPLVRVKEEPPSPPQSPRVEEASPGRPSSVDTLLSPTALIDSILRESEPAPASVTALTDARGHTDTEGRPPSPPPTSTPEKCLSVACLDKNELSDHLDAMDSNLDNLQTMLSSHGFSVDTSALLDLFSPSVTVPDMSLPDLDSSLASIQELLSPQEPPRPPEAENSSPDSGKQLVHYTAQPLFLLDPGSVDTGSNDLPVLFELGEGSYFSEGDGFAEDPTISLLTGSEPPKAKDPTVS
ETV5, sequence (P41161 whole entry): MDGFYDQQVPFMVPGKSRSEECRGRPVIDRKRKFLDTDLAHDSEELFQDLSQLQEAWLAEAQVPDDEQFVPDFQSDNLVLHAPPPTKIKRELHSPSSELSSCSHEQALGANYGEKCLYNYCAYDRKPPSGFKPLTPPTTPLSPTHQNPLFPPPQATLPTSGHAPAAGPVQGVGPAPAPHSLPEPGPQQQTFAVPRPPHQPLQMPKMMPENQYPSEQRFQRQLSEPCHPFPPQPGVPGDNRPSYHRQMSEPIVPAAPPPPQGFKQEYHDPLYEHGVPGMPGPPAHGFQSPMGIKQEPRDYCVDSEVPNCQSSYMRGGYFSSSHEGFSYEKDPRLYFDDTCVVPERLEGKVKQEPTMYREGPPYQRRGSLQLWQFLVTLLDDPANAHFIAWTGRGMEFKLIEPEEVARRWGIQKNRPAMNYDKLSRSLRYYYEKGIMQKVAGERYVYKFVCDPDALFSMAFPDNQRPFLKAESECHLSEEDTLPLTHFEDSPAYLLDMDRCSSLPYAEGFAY

Sequence	binding signal (FEV)	binding signal (ETV5)	binding signal (HSF1)	binding signal (SPIC)	binding signal (ELF4)	binding signal (ELK4)	binding signal (ETV2)	binding signal (ELF3)	binding signal (CRX)	binding signal (ETV1)
AACACA	1.31 fold enrichment (6-mer frequency, TF over GST control)	1.33 fold enrichment (6-mer frequency, TF over GST control)	1.13 fold enrichment (6-mer frequency, TF over GST control)	1.33 fold enrichment (6-mer frequency, TF over GST control)	1.32 fold enrichment (6-mer frequency, TF over GST control)	1.42 fold enrichment (6-mer frequency, TF over GST control)	1.49 fold enrichment (6-mer frequency, TF over GST control)	1.26 fold enrichment (6-mer frequency, TF over GST control)	1.1 fold enrichment (6-mer frequency, TF over GST control)	1.27 fold enrichment (6-mer frequency, TF over GST control)
TTTTCT	1.26 fold enrichment (6-mer frequency, TF over GST control)	1.28 fold enrichment (6-mer frequency, TF over GST control)	2.46 fold enrichment (6-mer frequency, TF over GST control)	1.15 fold enrichment (6-mer frequency, TF over GST control)	1.46 fold enrichment (6-mer frequency, TF over GST control)	1.32 fold enrichment (6-mer frequency, TF over GST control)	1.48 fold enrichment (6-mer frequency, TF over GST control)	1.35 fold enrichment (6-mer frequency, TF over GST control)	1.61 fold enrichment (6-mer frequency, TF over GST control)	1.21 fold enrichment (6-mer frequency, TF over GST control)
TCTCCA	1.44 fold enrichment (6-mer frequency, TF over GST control)	1.39 fold enrichment (6-mer frequency, TF over GST control)	1.91 fold enrichment (6-mer frequency, TF over GST control)	1.36 fold enrichment (6-mer frequency, TF over GST control)	1.42 fold enrichment (6-mer frequency, TF over GST control)	1.69 fold enrichment (6-mer frequency, TF over GST control)	1.55 fold enrichment (6-mer frequency, TF over GST control)	1.29 fold enrichment (6-mer frequency, TF over GST control)	1.52 fold enrichment (6-mer frequency, TF over GST control)	1.38 fold enrichment (6-mer frequency, TF over GST control)
TCTCAG	1.37 fold enrichment (6-mer frequency, TF over GST control)	1.33 fold enrichment (6-mer frequency, TF over GST control)	1.4 fold enrichment (6-mer frequency, TF over GST control)	1.16 fold enrichment (6-mer frequency, TF over GST control)	1.36 fold enrichment (6-mer frequency, TF over GST control)	1.34 fold enrichment (6-mer frequency, TF over GST control)	1.37 fold enrichment (6-mer frequency, TF over GST control)	1.37 fold enrichment (6-mer frequency, TF over GST control)	1.46 fold enrichment (6-mer frequency, TF over GST control)	1.33 fold enrichment (6-mer frequency, TF over GST control)
TCCGAC	1.68 fold enrichment (6-mer frequency, TF over GST control)	1.44 fold enrichment (6-mer frequency, TF over GST control)	1.23 fold enrichment (6-mer frequency, TF over GST control)	1.59 fold enrichment (6-mer frequency, TF over GST control)	1.44 fold enrichment (6-mer frequency, TF over GST control)	1.43 fold enrichment (6-mer frequency, TF over GST control)	1.35 fold enrichment (6-mer frequency, TF over GST control)	1.47 fold enrichment (6-mer frequency, TF over GST control)	1.25 fold enrichment (6-mer frequency, TF over GST control)	1.55 fold enrichment (6-mer frequency, TF over GST control)
ATCCTG	1.46 fold enrichment (6-mer frequency, TF over GST control)	1.71 fold enrichment (6-mer frequency, TF over GST control)	1.33 fold enrichment (6-mer frequency, TF over GST control)	1.19 fold enrichment (6-mer frequency, TF over GST control)	1.35 fold enrichment (6-mer frequency, TF over GST control)	1.33 fold enrichment (6-mer frequency, TF over GST control)	1.42 fold enrichment (6-mer frequency, TF over GST control)	1.35 fold enrichment (6-mer frequency, TF over GST control)	1.55 fold enrichment (6-mer frequency, TF over GST control)	1.43 fold enrichment (6-mer frequency, TF over GST control)
AATTGC	1.39 fold enrichment (6-mer frequency, TF over GST control)	1.43 fold enrichment (6-mer frequency, TF over GST control)	1.24 fold enrichment (6-mer frequency, TF over GST control)	1.2 fold enrichment (6-mer frequency, TF over GST control)	1.36 fold enrichment (6-mer frequency, TF over GST control)	1.29 fold enrichment (6-mer frequency, TF over GST control)	1.44 fold enrichment (6-mer frequency, TF over GST control)	1.5 fold enrichment (6-mer frequency, TF over GST control)	1.17 fold enrichment (6-mer frequency, TF over GST control)	1.35 fold enrichment (6-mer frequency, TF over GST control)
CTCTTG	1.34 fold enrichment (6-mer frequency, TF over GST control)	1.41 fold enrichment (6-mer frequency, TF over GST control)	1.24 fold enrichment (6-mer frequency, TF over GST control)	1.35 fold enrichment (6-mer frequency, TF over GST control)	1.42 fold enrichment (6-mer frequency, TF over GST control)	1.52 fold enrichment (6-mer frequency, TF over GST control)	1.36 fold enrichment (6-mer frequency, TF over GST control)	1.22 fold enrichment (6-mer frequency, TF over GST control)	1.21 fold enrichment (6-mer frequency, TF over GST control)	1.41 fold enrichment (6-mer frequency, TF over GST control)
